# Lassa entry inh: inhibitors of Lassa virus binding or cell entry; Potency, µM (series often up to 37.9 µM), usual class: inhibitors; 300,000 compounds, 1.2% hits; Lassa virus pseudotype entry inhibition, cell reporter; calls by dose curve; tested in HEK293 cells; further: nearly all actives have a fitted effect of over 50% in size
# HCV inh: blocks hepatitis C virus; Huh7.5.1 HCVcc-Cre infection, luciferase reporter, 44 h; Potency, µM (doses to about 41.8 µM), actives largely listed as inhibitors; 340,000 compounds, 3.4% hits
#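 A cell-based infection assay in which seeded cells (1,000 per well) receive test compound after 4 h, are inoculated with HCVcc-Cre at approximately 0.5 moi, and are incubated 44 h before luminescence detection.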
# FMDV antiviral: foot and mouth disease virus antiviral activity. FMDV antiviral cell-based qHTS. Potency, µM (highest dose often 57.9 µM), most hits filed as inhibitors. 410,000 compounds, 1.2% hits. AID 1159524; calls by dose curve; tested in HEK293T cells; further: read-out not given here; nearly all actives have a fitted effect of over 45% in size
# FBPA Giardia inh: inhibitors of Giardia lamblia fructose-1,6-bisphosphate aldolase; purified Giardia FBPA; 290,000 compounds, 0.71% hits; A8B2U2; AID 2451; Potency, µM (titrated, usually from 59.6 µM), hits mostly inhibitors; further: nearly all actives have a fitted effect of over 55% in size
# Target sequence (A8B2U2 whole entry, looked up): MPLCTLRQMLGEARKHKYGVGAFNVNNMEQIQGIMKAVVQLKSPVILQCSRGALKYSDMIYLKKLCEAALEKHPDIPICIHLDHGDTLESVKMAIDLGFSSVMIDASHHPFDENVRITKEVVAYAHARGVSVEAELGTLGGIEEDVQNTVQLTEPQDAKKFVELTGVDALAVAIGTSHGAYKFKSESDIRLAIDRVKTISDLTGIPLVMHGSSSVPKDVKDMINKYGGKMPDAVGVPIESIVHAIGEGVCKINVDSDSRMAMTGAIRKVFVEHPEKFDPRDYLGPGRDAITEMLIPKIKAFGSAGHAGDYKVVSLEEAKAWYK
#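 40 nM FBPA preincubated 10 min at RT with compound (up to 57.5 uM final), then substrate plus GAPDH/TPI/NAD/arsenate coupling and diaphorase/resazurin added. Fluorescence read after 20 min at RT, 525/598 nm.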
# HCMV inh: human cytomegalovirus inhibition; HFF cells, HCMV-luciferase reporter, 72 h; hits give low values; activity change, negative = inhibition, % at 57.5 µM; 410,000 compounds, 4.5% hits; in the data active means activity change below about -60%; inconclusive means no clear call, values can overlap the other calls; inactive means above about -39%
#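 Human foreskin fibroblasts infected with luciferase-reporter HCMV at MOI 1 PFU/cell, compounds at two doses. Luciferase measured 72 h post infection; normalized to buffer-only basal and Salinomycin (10uM) controls.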
# MARV entry inh: Marburg virus entry inhibition | Marburg virus pseudotyped entry inhibition, cell reporter | 300,000 compounds, 1.8% hits | Potency, µM (series often up to 37.8 µM), usual class: inhibitors; calls by dose curve; tested in HEK293 cells
# Numbers stand for hits; – = inactive; ? = inconclusive; · = no result given; + = active, no number; [ ] = remark or other dose. Compounds with a hit are over-represented: about 8.3% of the library has one in this group of screens. Unless noted, the call rests on the fitted dose curve; in most records, active means well fitted curve in the direction sought with a large enough effect; inconclusive means small, poorly fitted or top-dose-only effect, or another doubt; inactive means no such curve, though single readings can be large; an effect the other way counts as inactive or inconclusive.
SMILES,Lassa entry inh,HCV inh,FMDV antiviral,FBPA Giardia inh,HCMV inh,MARV entry inh
COc1ccc(NC(=O)Cn2cc(S(=O)(=O)c3ccccc3)c(=O)c3cc(C)ccc32)cc1Cl,–,·,–,·,–,–
CSc1nnc(NC(=O)c2nc(S(=O)(=O)Cc3ccccc3F)ncc2Cl)s1,?,?,7.1µM,?,-96,?
COc1cc(NS(=O)(=O)c2cc(Br)cc3c2N(C(=O)C2CC2)CC3)cc(OC)c1,3.55µM,·,–,·,–,·
O=C(Nc1nc2ccc(F)cc2s1)c1nc(S(=O)(=O)Cc2ccccc2F)ncc1Cl,?,·,?,·,-109,?
CCOc1ccc(NC(=O)C2CCCN(S(=O)(=O)c3ccc4c(c3)C(C)(C)C(=O)N4C)C2)cc1 (centres undefined),·,·,·,·,–,·
CCOC(=O)c1cc2c3ccccc3n(CC)c2nc1N,–,?,–,–[12.9 µM],–,–
O=C(C[n+]1cccc2ccccc21)c1ccc(Cl)cc1,·,–,–,–,–,·
CCN(CC)CCCN(c1ccccc1)C1Cc2ccccc2C1,?,·,·,·,–,6.5µM
Cc1ccc(NC(=S)NCCSc2ccc(Cl)cc2)c(C)c1,–,?,–,–,-84,–
COc1ccccc1CN1Cc2ccccc2Oc2ccccc2S1(=O)=O,·,·,·,·,–,·
C=C(c1ccccc1)[C@@H](C#N)C1CCCC1,·,·,·,·,–,·
C=CCN1c2ccccc2[C@]23C[C@@H](C(=O)OC)N(C(=O)Nc4ccccc4F)C2=NC(C(=O)OC)=C(C(=O)OC)[C@H]13,·,·,·,·,·,–
Cc1nn(Cc2ccccc2)c(C)c1C(=O)OCC(=O)c1cc(C)n(C2CC2)c1C,15µM,?,–,–,?,–
Cc1[nH]c2ccccc2c1C(=O)CSC(=S)N1CCN(C)CC1,·,–,–,–,-62.1,·
Cc1[nH]nc2c1C1(C(=O)N(Cc3ccc(Cl)cc3)c3ccccc31)C(C#N)=C(N)O2 (centres undefined),–,–,·,–,-70,–
Cc1c(C(=O)Nc2cccc(C(F)(F)F)c2)sc2nc3n(c(=O)c12)CCCC3,–,·,18µM,·,–,·
CCc1ccccc1N(C)C(=O)c1sc2nc3n(c(=O)c2c1C)CCCCC3,–,·,–,·,–,·
CN(C)CCCNC(=O)C(=O)Nc1ccc2c(c1)N(S(=O)(=O)c1cccs1)CCC2,–,8.9µM,–,·,?,?
COCCCNc1cc(C)nc2ccccc12,–,–,–,–,–,–
COc1ccc(NC(=O)Nc2ccc(OCc3ccccc3)cc2)cn1,·,?,–,–,–,·
Cc1ccc(Cn2c(SCc3ccc(C(=O)NC4CCCC4)cc3)nc3ccncc32)cc1,–,·,?,·,-74,–
COc1cccc(C2(CC(=O)N3CCCCC3CO)CC(=O)N(C)C2=O)c1 (centres undefined),·,·,–,·,·,·
CCOCCCNC(=O)c1ccc(-n2c(-c3ccccc3)cc3c2CCCC3)cc1,?,·,–,·,-66,·
CC(=O)c1ccc(N2CCN(C(=O)C3CCN(S(=O)(=O)c4c(C)noc4/C=C/c4ccc(C)cc4)CC3)CC2)cc1,–,·,–,·,–,·
O=C1[C@H]2[C@H]3[C@H](O)[C@H](O)C/C(=N/OC[C@@H](O)COCc4ccco4)[C@@H]3CC[C@@H]2C(=O)N1C1CCCCC1,·,·,·,–[12.9 µM],·,·
SMILES,Lassa entry inh,HCV inh,FMDV antiviral,FBPA Giardia inh,HCMV inh,MARV entry inh
C=CCOc1c(Br)cc(CNc2ccc(NC(=O)C(C)C)c(OC)c2)cc1OC,?,10µM,?,?,-98,?
O=c1[nH]c(/C=C2\C=Nc3ccccc32)c(O)n1Cc1ccccc1F,·,4.47µM,–,–,–,?
CC1=C(c2ccc(Cl)cc2)S(=O)(=O)N=C1N1CCN(c2cccc(C(F)(F)F)c2)CC1,–,·,–,·,-60,?
COc1ccc(-c2nc(N/N=C(\C)c3ccc(O)cc3)c3ccccc3n2)cc1,·,10µM,–,–,–,·
COc1ccc(Cl)cc1NC(=O)CN(C)CC(=O)Nc1c(C)n(C)n(-c2ccccc2)c1=O,·,3.5µM,–,·,–,·
COc1ccccc1N(C)S(=O)(=O)c1ccc(Cl)c(C(=O)NNC(=O)c2ccccc2O)c1,·,?,–,·,?,·
O=C(C[n+]1ccn(-c2ccccc2)c1)c1ccc([N+](=O)[O-])cc1,·,?,–,–,-63,·
CCC(C)C(=O)OC1C(O)C2C(CN3CC(C)CCC3[C@]2(C)O)C2C[C@]34O[C@@]5(O)C(OC(=O)C(C)(O)CC)CCC3(C)C5C(OC(C)=O)C(OC(C)=O)C4[C@@]21O (some centres undefined),·,·,–,–,·,·
COC(CN(C(=O)CCl)C(C(=O)NC1CCCCC1)c1ccccc1C)OC (centres undefined),?,10µM,?,–,-97,?
O=C(Cn1ncn2c(cc3cc(F)ccc32)c1=O)NC1CCCCC1,·,·,–,·,–,–
O=C(NCCc1csc(-c2ccc(Cl)cc2)n1)c1cccs1,–,·,25µM,·,?,·
COc1ccc(C(NC(=O)C2CCN(CCCOc3ccccc3)CC2)c2cccs2)cc1 (centres undefined),·,·,–,·,-102.6,·
C[C@H](CO)N1C[C@H](C)[C@H](CN(C)C(=O)Nc2ccc(N3CCCCC3)cc2)OCc2cnnn2CCCC1=O,·,·,·,·,–,·
Cc1ccc(NC(=O)CCC(=O)N2Cc3ccccc3Oc3ncccc32)cc1Cl,–,·,–,·,–,·
CC(C)N1CCN(C(=O)c2cnn(-c3nccc(-c4ccc5c(c4)OCO5)n3)c2-c2ccco2)CC1,·,·,–,·,·,·
CCNc1ncc2nc(-c3cccs3)c(=O)n(Cc3cccs3)c2n1,·,·,–,–,·,·
O=C(CCSCc1cccc(Cl)c1)NCc1ccc(F)cc1Cl,–,·,–,·,–,·
CC1=C(O)C(=O)C=C2C1=CC=C1C2(C)CCC2(C)C3CC(C)(C(=O)O)CCC3(C)CCC12C (centres undefined),?,?,–,·,-78,2.8µM
CCOc1ccc(NS(=O)(=O)c2cc(OC)ccc2OC)cc1,–,–,–,–,–,–
COc1ncc2nc(-c3ccccc3)c(=O)n(C3CC3)c2n1,·,·,–,–,·,·
C/C(=N\Nc1nncc2ccccc12)c1cccc(OC(F)F)c1,2.8µM,?,–,–,–,?
CC(C)N(C(=O)[C@H]1C[C@H](CC(=O)NCCCN(C)C)C(=O)N2CCc3c([nH]c4ccc(Cl)cc34)[C@]12C)C(C)C,·,10µM,–,·,–,·
COc1cccc(/C=C2\Oc3ccc(O)cc3C2=O)c1O,?,–,11µM,–,–,?
Cc1cccc(N2CC(c3nc4ccc(C)cc4[nH]3)CC2=O)c1 (centres undefined),–,·,–,·,–,–
FC(F)(F)c1ccccc1CN1CCN(Cc2ccccc2)CC1,–,–,·,–,–,?
SMILES,Lassa entry inh,HCV inh,FMDV antiviral,FBPA Giardia inh,HCMV inh,MARV entry inh
CCCCCCCCCCCCC/C=C/C(O)C(COP(=O)(O)OCCN)NC(=O)CCCCCCCCCCCCCCCCC (centres undefined),·,·,·,–,·,·
O=[N+]([O-])c1ccc2[nH]c3c(c2c1)CCCC3,·,11µM,–,–,?,·
CC1=CC(=O)C2=C(C)C[C@H](OC(=O)Cc3ccccc3)C3[C@H](OC(=O)[C@H]3C)C12 (some centres undefined),·,·,–,–,·,·
CCOc1ccc(/C=N/Nc2cc(N3CCOCC3)ncn2)c(O)c1,·,·,?,·,–,·
CCOc1cccc(-c2nnc3n2N=C(c2cc(OC)ccc2OC)CS3)c1,–,11µM,?,–,–,–
Cc1cc(C)c(C#N)c(SCS(=O)Cc2ccc(Cl)cc2)n1 (centres undefined),–,11µM,·,–,?,–
Cc1ccc(C)c(N2CCN(C(=O)C3CCCN(S(=O)(=O)c4c(C)noc4C)C3)CC2)c1 (centres undefined),·,11µM,–,–,–,–

# High-throughput results: PubChem BioAssay, National Center for Advancing Translational Sciences (NCATS)
